The panel holds about 83,000 compounds, 20% with a hit somewhere; the sample as a whole holds those more often.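 Note: values are percent growth. 100 is the growth of untreated cells, values between 100 and 0 indicate rising inhibition; between -100 and 0 indicates cell death.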 A number with no mark means an inactive call. The source made the active and inactive calls. The calls were made as follows: active = growth percent below 10; inactive = the rest.

Holding throughout (assay): NCI-60 one-dose screen, 48 h (100 = growth as untreated, 0 = no growth, -100 = all killed)
Holding throughout (settings): 10 µM

Assay [1] concerns HCT-15 colon.
Assay [2] has as its system HT29 colon.
For assay [3], the system named is SNB-75 CNS.
Assay [4] has as its system SNB-19 CNS.
Assay [5] deals with U251 CNS.
The subject of assay [6] is PC-3 prostate.
The test system of assay [7] is SK-MEL-5 melanoma.
Assay [8] concerns UACC-62 melanoma.
The subject of assay [9] is LOX IMVI melanoma.
Assay [10] relates to SK-MEL-28 melanoma.
Assay [11] deals with EKVX NSCLC.
In assay [12] the test system is SN12C renal.
Assay [13] relates to UO-31 renal.
Assay [14] deals with TK-10 renal.
For assay [15], the system named is ACHN renal.
The test system of assay [16] is CAKI-1 renal.
Assay [17] has as its system A498 renal.
Assay [18] relates to CCRF-CEM leukemia.
Assay [19] has as its system MOLT-4 leukemia.
Assay [20] has as its system SK-MEL-2 melanoma.

Consider `N#Cc1ccc(-c2nn(-c3ccc(C(=O)O)cc3)cc2CNc2ccc(Cl)cc2)cc1`, for which the growth is 47.3% in [1]; 100% in assay [2]; 107% in assay [3]; 75.9% in assay [4]; 76.8% in assay [5]; 65.2% in assay [6]. In addition, the growth was 76% in assay [7]; 61.2% in assay [8]; 60.8% in assay [9]; 77.6% in [10]; 67.8% in assay [11]; 82.2% in assay [12]. For the same compound, the growth was 61.8% in [13]; 108% in assay [14]; 74.6% in assay [15]; 71.2% in [16]; 111% in [17]; 77.5% in [18]. For the same compound, in assay [19], the growth is 68.8%.

As for `O=C1CCC(N2Cc3cc(NC(=O)COc4ccccc4)ccc3C2=O)C(=O)N1` (stereo not given), the growth in [1] is 25.4%; in assay [2], 79.5%; in [3], 46.4%; in assay [4], 66.7%; in [5] it was 86.8%; in assay [6] it was 37.7%. The growth is 74.2% in [7]; 84.4% in [8]; 108% in [9]; 95.9% in assay [10]; 78.6% in assay [11]; 73.6% in assay [12]. Besides, the growth in assay [13] is 28.5%; in assay [14], 66%; in assay [15], 91.9%; in assay [16], 92.3%; in assay [17], 75.1%; in assay [18], 22.7%. The growth in assay [19] is 11.5%.

Regarding `CN1CCc2c(sc3ncnc(N/N=C/c4ccc5ccccc5c4)c23)C1`, the growth was 2.05% (active) in assay [1]; 20.4% in assay [2]; 76.4% in assay [3]; 74.2% in assay [4]; -4.86% (active) in assay [5]; 102% in [6]. The growth is 97.9% in assay [7]; 79.1% in assay [8]; 9.53% (active) in [9]; 100% in assay [10]; 90.4% in [11]; 72.4% in assay [12]. The growth in [14] is 110%; in assay [15] it was 67.2%; in assay [16], 78.2%; in assay [17], 106%; in assay [18] it was 40.6%.

Turning to `O=C(c1ccc(O)cc1)C1[C@H](c2ccccc2Br)[C@@H](c2ccccc2)NC12C(=O)Nc1ccc(Cl)cc12` (stereo not given in full), the growth in assay [1] was 12.3%; in [2], -30.4% (active); in [3], 2.75% (active); in assay [4], 17.2%; in [5], -31.9% (active); in [6] it was 2.91% (active). The growth was -33% (active) in assay [7]; 6.97% (active) in assay [8]; -100% (active) in [9]; 29.2% in assay [10]; 10.5% in [11]; -46.3% (active) in assay [12]. Further, the growth is 13.6% in assay [13]; 7.92% (active) in assay [14]; 2.5% (active) in assay [15]; 8.16% (active) in [16]; 9.06% (active) in assay [17]; 4.97% (active) in assay [18]. Further, the growth in [19] was -16.2% (active).

`O=C(c1ccc(Cl)cc1)C1[C@H](c2ccc(Br)cc2)[C@@H](c2ccccc2)NC12C(=O)Nc1ccc(Br)cc12` (stereo not given in full): the growth is -91.6% (active) in assay [1]; -54.5% (active) in [2]; 0.834% (active) in [3]; -51% (active) in assay [4]; -79.9% (active) in assay [5]; -23.5% (active) in [6]. For the same compound, the growth in assay [7] was -60.3% (active); in assay [8] it was -83.9% (active); in [9] it was -100% (active); in assay [20] it was -93.4% (active); in [11], -61.1% (active); in assay [12], -97.1% (active). Also, the growth in [14] was -78.7% (active); in assay [15], -39.6% (active); in assay [16], -93.9% (active); in [17], -17.1% (active); in [18] it was -7.91% (active); in [19], -33% (active).

Take `COc1cccc(COc2ccc(/C=C3\Oc4cc(O)ccc4C3=O)cc2)c1`: the growth in assay [1] was 42.1%; in assay [2], 81.1%; in assay [3] it was -22.5% (active); in assay [4], 36.1%; in [5], 50.7%; in [6], 67.8%. For the same compound, the growth in assay [7] is 24.6%; in assay [8], 82.7%; in [10] it was 71.1%; in assay [20] it was 87%; in [11], 70.9%; in assay [12], 66.1%. Besides, the growth in assay [13] is -64.7% (active); in [14] it was 2.68% (active); in assay [15], -32.1% (active); in assay [16] it was -23% (active); in assay [17], 131%; in [18], 74.9%. Moreover, the growth in [19] is 52.1%.

Take `Cc1ccc(F)cc1N/C=c1\s/c(=C(\C#N)C(=O)Nc2ccccc2)n(-c2ccccc2)c1=O`: the growth in assay [1] was 64.9%; in [2], 72.9%; in assay [3], 3.2% (active); in [4], 36.2%; in [5], 74.2%; in assay [6], 74.5%. Also, the growth was 71.8% in [7]; 98.2% in assay [8]; 95.7% in [10]; 94.7% in assay [20]; 86.7% in assay [11]; 46.9% in [12]. Further, the growth is 45.5% in assay [13]; 84.4% in [14]; -20.1% (active) in [15]; 19.8% in assay [16]; -16.7% (active) in assay [17]; 84.7% in assay [18]. Also, in assay [19], the growth was 90.3%.

The record behind these values is PubChem BioAssay (NCI).
